From publication PMC7862700, “An all-to-all approach to the identification of sequence-specific readers for epigenetic DNA modifications on cytosine”

Columns and labels:
Experiment in all cases: DAPPL (digital affinity profiling via proximity ligation, sequencing); 10 mM Tris-HCl pH 7.5, 50 mM NaCl, 1 mM DTT, 4% glycerol, room temperature, 30 min; GST-TFs on glutathione beads, 16-mer random dsDNA library, 0.1% formaldehyde crosslink after washing; high values mean tight binding
Conditions in all cases: protein: recombinant; tags: N-terminal GST; dsDNA, one strand shown
[1] = molecular target: T1, ETV3L (Homo sapiens, UniProt Q6ZN32 1-361)
T1 sequence: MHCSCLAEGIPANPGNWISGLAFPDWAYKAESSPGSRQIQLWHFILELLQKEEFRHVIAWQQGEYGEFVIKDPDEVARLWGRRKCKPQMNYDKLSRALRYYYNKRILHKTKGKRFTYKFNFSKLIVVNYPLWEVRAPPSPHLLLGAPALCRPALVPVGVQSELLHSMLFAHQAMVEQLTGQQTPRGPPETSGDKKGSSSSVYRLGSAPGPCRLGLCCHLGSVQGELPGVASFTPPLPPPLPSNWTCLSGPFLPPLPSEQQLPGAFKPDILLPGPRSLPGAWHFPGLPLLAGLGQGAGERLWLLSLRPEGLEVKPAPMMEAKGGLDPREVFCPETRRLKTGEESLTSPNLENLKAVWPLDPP
Procedure, shortened: (§1)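 Beads coated with glutathione captured GST-fused human transcription factors that had been expressed in yeast, and the factors were then given DNA barcodes and pooled with a tag-only sample. The pools were incubated with 200 nmole of a random double-stranded 16-mer DNA library in Tris/NaCl/DTT/glycerol buffer for 30 min at room temperature, washed, crosslinked with 0.1% formaldehyde and proximity-ligated with BsaI/T4 ligase at 37 °C for 1 h. PCR amplification and Illumina NextSeq500 sequencing came last. Binding signal is each hexamer's read frequency for a factor divided by its frequency for the tag-only sample.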

[2] = molecular target: T2, ETS2 (Homo sapiens, UniProt P15036 1-469)
T2 sequence: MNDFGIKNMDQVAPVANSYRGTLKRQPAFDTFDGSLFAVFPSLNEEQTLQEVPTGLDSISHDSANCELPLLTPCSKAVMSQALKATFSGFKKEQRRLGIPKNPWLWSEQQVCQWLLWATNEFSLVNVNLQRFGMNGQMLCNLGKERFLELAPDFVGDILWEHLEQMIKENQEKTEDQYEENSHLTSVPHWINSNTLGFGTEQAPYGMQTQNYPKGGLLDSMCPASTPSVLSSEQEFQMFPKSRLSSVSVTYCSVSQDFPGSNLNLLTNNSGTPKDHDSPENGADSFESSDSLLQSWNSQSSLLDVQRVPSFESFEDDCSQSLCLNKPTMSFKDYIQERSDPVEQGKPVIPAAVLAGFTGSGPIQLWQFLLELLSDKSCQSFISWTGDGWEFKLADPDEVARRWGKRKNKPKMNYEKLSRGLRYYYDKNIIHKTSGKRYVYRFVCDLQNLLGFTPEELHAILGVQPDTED
Procedure, shortened: as §1

[3] = molecular target: T3, SPDEF (Homo sapiens, UniProt O95238 1-335)
T3 sequence: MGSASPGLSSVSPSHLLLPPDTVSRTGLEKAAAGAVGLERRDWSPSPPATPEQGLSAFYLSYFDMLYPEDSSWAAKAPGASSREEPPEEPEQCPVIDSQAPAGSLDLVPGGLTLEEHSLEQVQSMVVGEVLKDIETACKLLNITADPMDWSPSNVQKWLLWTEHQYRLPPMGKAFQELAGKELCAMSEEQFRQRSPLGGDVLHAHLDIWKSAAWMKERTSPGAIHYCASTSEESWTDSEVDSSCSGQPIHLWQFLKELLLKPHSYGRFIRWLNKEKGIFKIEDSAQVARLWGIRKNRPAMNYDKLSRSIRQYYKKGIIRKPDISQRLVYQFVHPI
Procedure, shortened: as §1

[4] = molecular target: T4, ETV7 (Homo sapiens, UniProt Q9Y603 1-341)
T4 sequence: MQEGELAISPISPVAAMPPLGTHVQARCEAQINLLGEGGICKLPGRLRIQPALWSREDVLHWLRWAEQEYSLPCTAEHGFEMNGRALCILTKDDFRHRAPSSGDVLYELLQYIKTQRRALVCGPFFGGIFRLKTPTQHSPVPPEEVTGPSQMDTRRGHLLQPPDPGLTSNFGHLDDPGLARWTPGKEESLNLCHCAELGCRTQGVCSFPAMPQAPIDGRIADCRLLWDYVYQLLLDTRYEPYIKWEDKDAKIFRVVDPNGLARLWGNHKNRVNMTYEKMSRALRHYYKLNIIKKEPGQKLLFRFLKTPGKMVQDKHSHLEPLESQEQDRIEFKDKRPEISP
Procedure, shortened: as §1

[5] = molecular target: T5, ELF5 (Homo sapiens, UniProt Q9UKW6-2 1-255)
T5 sequence: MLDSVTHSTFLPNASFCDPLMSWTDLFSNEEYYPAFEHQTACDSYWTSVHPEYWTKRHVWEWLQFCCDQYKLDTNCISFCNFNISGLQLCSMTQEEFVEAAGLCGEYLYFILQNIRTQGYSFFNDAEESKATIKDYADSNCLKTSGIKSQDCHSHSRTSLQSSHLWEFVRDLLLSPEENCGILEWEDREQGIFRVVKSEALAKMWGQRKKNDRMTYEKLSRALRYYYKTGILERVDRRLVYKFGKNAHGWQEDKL
Procedure, shortened: as §1

[6] = molecular target: T6, ETV3 (Homo sapiens, UniProt P41162-2 1-143)
T6 sequence: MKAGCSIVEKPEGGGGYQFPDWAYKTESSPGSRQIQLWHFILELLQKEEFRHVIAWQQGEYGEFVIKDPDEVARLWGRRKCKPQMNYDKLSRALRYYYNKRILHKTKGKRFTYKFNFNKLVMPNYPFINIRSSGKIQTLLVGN
Procedure, shortened: as §1

[7] = molecular target: ETV6 (Homo sapiens, UniProt P41212 1-452)
Procedure, shortened: as §1

[8] = molecular target: T7, ERF (Homo sapiens, UniProt P50548 1-548)
T7 sequence: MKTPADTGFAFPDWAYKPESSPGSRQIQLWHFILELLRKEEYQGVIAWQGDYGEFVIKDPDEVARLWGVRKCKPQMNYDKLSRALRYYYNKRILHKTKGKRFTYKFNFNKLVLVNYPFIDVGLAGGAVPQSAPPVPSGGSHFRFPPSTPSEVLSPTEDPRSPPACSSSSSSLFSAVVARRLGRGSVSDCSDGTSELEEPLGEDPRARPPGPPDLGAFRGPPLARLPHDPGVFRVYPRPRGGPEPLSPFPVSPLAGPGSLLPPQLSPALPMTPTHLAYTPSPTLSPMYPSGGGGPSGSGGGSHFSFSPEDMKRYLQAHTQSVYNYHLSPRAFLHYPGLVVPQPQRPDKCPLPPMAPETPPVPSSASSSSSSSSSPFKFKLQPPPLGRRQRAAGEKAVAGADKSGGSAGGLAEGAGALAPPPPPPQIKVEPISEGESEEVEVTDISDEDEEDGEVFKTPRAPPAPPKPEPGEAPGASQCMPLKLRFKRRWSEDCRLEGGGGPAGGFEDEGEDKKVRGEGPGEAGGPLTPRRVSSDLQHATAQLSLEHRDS
Procedure, shortened: as §1

Sequence of ETV6 (P41212 whole entry): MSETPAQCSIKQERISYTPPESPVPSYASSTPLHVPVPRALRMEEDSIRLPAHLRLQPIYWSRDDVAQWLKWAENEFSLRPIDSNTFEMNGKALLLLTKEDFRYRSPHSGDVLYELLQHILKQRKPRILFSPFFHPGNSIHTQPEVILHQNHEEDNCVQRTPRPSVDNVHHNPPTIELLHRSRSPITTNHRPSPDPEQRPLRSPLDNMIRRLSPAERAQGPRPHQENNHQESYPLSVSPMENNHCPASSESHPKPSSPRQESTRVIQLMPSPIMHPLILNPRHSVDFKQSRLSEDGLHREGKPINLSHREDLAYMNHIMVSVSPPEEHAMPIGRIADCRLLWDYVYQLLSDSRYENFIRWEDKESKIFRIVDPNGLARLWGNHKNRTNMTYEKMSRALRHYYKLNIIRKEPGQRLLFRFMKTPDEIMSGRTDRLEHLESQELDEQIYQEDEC

Row | Sequence | binding signal [1] | binding signal [2] | binding signal [3] | binding signal [4] | binding signal [5] | binding signal [6] | binding signal [7] | binding signal [8]
1 | TGCCCT | 1.11 fold enrichment (6-mer frequency, TF over GST control) | 1.21 fold enrichment (6-mer frequency, TF over GST control) | 1.15 fold enrichment (6-mer frequency, TF over GST control) | 1.08 fold enrichment (6-mer frequency, TF over GST control) | 1 fold enrichment (6-mer frequency, TF over GST control) | 1.1 fold enrichment (6-mer frequency, TF over GST control) | 1.15 fold enrichment (6-mer frequency, TF over GST control) | –
2 | ATCCAA | 1.2 fold enrichment (6-mer frequency, TF over GST control) | 1.18 fold enrichment (6-mer frequency, TF over GST control) | 1.22 fold enrichment (6-mer frequency, TF over GST control) | 1.19 fold enrichment (6-mer frequency, TF over GST control) | 1.11 fold enrichment (6-mer frequency, TF over GST control) | 1.11 fold enrichment (6-mer frequency, TF over GST control) | 1.11 fold enrichment (6-mer frequency, TF over GST control) | –
3 | TGAGCT | – | – | – | – | – | – | 1.05 fold enrichment (6-mer frequency, TF over GST control) | 1.05 fold enrichment (6-mer frequency, TF over GST control)
4 | CAGATT | – | 1.02 fold enrichment (6-mer frequency, TF over GST control) | – | – | – | 1.03 fold enrichment (6-mer frequency, TF over GST control) | 1.02 fold enrichment (6-mer frequency, TF over GST control) | –
5 | GAAAGA | 1.03 fold enrichment (6-mer frequency, TF over GST control) | 1.02 fold enrichment (6-mer frequency, TF over GST control) | – | 1.1 fold enrichment (6-mer frequency, TF over GST control) | – | 1.01 fold enrichment (6-mer frequency, TF over GST control) | 1.09 fold enrichment (6-mer frequency, TF over GST control) | –
6 | AGCATC | 1.02 fold enrichment (6-mer frequency, TF over GST control) | 1.09 fold enrichment (6-mer frequency, TF over GST control) | 1.27 fold enrichment (6-mer frequency, TF over GST control) | – | 1.08 fold enrichment (6-mer frequency, TF over GST control) | 1.07 fold enrichment (6-mer frequency, TF over GST control) | 1.03 fold enrichment (6-mer frequency, TF over GST control) | –
7 | GAACCA | 1.01 fold enrichment (6-mer frequency, TF over GST control) | – | – | – | 1.01 fold enrichment (6-mer frequency, TF over GST control) | – | – | –
8 | TCAGCA | – | 1.05 fold enrichment (6-mer frequency, TF over GST control) | – | 1.11 fold enrichment (6-mer frequency, TF over GST control) | – | – | 1.02 fold enrichment (6-mer frequency, TF over GST control) | –
9 | TAAGCG | 1.03 fold enrichment (6-mer frequency, TF over GST control) | 1.05 fold enrichment (6-mer frequency, TF over GST control) | – | – | 1.01 fold enrichment (6-mer frequency, TF over GST control) | 1.05 fold enrichment (6-mer frequency, TF over GST control) | 1.01 fold enrichment (6-mer frequency, TF over GST control) | –
10 | TTATTA | 1.11 fold enrichment (6-mer frequency, TF over GST control) | 1.07 fold enrichment (6-mer frequency, TF over GST control) | 1.12 fold enrichment (6-mer frequency, TF over GST control) | 1.11 fold enrichment (6-mer frequency, TF over GST control) | 1.13 fold enrichment (6-mer frequency, TF over GST control) | 1.14 fold enrichment (6-mer frequency, TF over GST control) | 1.13 fold enrichment (6-mer frequency, TF over GST control) | –
11 | TGGCCC | 1.07 fold enrichment (6-mer frequency, TF over GST control) | 1.12 fold enrichment (6-mer frequency, TF over GST control) | 1.03 fold enrichment (6-mer frequency, TF over GST control) | 1.01 fold enrichment (6-mer frequency, TF over GST control) | 1.02 fold enrichment (6-mer frequency, TF over GST control) | 1.03 fold enrichment (6-mer frequency, TF over GST control) | 1.06 fold enrichment (6-mer frequency, TF over GST control) | –
12 | CATAAA | 1.06 fold enrichment (6-mer frequency, TF over GST control) | – | – | – | – | – | – | –
13 | ATAGGT | 1.05 fold enrichment (6-mer frequency, TF over GST control) | – | 1.05 fold enrichment (6-mer frequency, TF over GST control) | 1.17 fold enrichment (6-mer frequency, TF over GST control) | – | 1.06 fold enrichment (6-mer frequency, TF over GST control) | – | –
14 | AAAGCC | – | – | – | – | – | 1.05 fold enrichment (6-mer frequency, TF over GST control) | 1.01 fold enrichment (6-mer frequency, TF over GST control) | 1.01 fold enrichment (6-mer frequency, TF over GST control)
15 | AAGGCT | 1.02 fold enrichment (6-mer frequency, TF over GST control) | – | 1.04 fold enrichment (6-mer frequency, TF over GST control) | 1.06 fold enrichment (6-mer frequency, TF over GST control) | 1.06 fold enrichment (6-mer frequency, TF over GST control) | 1.04 fold enrichment (6-mer frequency, TF over GST control) | 1.02 fold enrichment (6-mer frequency, TF over GST control) | –
16 | GAATAT | 1.05 fold enrichment (6-mer frequency, TF over GST control) | 1.05 fold enrichment (6-mer frequency, TF over GST control) | 1.02 fold enrichment (6-mer frequency, TF over GST control) | 1.1 fold enrichment (6-mer frequency, TF over GST control) | 1.12 fold enrichment (6-mer frequency, TF over GST control) | 1.12 fold enrichment (6-mer frequency, TF over GST control) | 1.07 fold enrichment (6-mer frequency, TF over GST control) | –
